Screens: PubChem BioAssay, several laboratories
IDE cell activ: boosts human insulin-degrading enzyme activity in HEK cells. activation, % at 5.96 µM. FAbeta-B cleavage, fluorescence polarization; 0% vehicle, 100% cell-free pure enzyme wells. P14735. AID 493087. 0.073% of 340,000 active;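 active = activation above the mean of all tested compounds plus 3 SD, set per screening campaign, cut at about 17% in these data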
Target sequence (P14735 whole entry, looked up): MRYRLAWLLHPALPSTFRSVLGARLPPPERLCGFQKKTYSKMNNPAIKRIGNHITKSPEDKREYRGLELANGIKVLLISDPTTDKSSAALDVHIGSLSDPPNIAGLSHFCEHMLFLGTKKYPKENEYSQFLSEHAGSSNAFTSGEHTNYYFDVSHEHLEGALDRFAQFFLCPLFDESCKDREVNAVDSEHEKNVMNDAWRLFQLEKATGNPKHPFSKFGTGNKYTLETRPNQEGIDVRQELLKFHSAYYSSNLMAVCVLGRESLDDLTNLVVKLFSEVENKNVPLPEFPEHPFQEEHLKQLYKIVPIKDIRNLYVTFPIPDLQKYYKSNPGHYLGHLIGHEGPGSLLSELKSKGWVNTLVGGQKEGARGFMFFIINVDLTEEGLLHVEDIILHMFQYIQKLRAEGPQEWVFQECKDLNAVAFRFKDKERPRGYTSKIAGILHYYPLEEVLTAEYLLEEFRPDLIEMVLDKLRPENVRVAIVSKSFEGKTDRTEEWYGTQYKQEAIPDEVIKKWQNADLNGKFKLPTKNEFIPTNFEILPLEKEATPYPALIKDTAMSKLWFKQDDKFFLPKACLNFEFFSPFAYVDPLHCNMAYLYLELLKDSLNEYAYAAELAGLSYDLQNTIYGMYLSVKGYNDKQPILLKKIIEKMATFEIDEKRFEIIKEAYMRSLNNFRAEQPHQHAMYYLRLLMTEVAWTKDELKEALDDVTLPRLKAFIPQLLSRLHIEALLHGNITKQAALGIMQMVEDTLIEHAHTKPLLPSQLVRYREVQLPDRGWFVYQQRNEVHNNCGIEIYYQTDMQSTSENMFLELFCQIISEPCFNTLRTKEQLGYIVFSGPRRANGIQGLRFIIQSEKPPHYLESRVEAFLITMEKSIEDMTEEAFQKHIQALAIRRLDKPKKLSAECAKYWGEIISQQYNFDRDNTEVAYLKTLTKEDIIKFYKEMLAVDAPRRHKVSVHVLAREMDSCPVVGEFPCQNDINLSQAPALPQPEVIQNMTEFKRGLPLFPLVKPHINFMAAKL
CRFR2-BP ag: agonists of human CRF-binding protein/CRF-R2 receptor complex. 0.46% of 350,000 active. HEK293 CRF-R2/CRF-BP, calcium dye fluorescence (FLIPR); percent of saturating CRF peptide response. AID 588473. activation, % at 13.2 µM;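 active = activation of at least 50%, plus an integration ratio under a set limit after plate pattern correction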
Cardiac RTF inh: cardiac RTF calcium desensitization | P19429+P45379 | IANBD-labeled cardiac RTF, Ca2+ fluorescence | inhibition, % at 7.15 µM | 0.12% of 340,000 active | AID 493244;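 active = inhibition above the mean inhibition of all tested compounds plus 3 SD, cut at about 17% in these data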;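 also: assay run at fixed EC70 calcium of 1.6 mM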
IDE inh: cellular human IDE inhibition | inhibition, % at 5.59 µM | 0.41% of 320,000 active | HEK cells, FAbetaB cleavage, fluorescence polarization | AID 434962;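 active = percent inhibition above the average of all tested compounds plus 3 SD, set per screening campaign, cut at about 16% in these data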;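 also: IDE supplied by intact live HEK cells; FP after avidin binding of uncleaved biotin substrate so inhibition keeps polarization high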
cardiac RTF act: cardiac RTF calcium sensitization; P19429+P45379; IANBD-labeled TnC RTF fluorescence at EC20 calcium; 0% EC20 calcium, 100% full calcium; activation, % at 7.2 µM; 0.24% of 340,000 active;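 active = activation above the mean over all tested compounds plus 3 SD, cut at about 30% in these data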;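 also: rise in fluorescence read as greater calcium sensitivity of cardiac thin filaments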
TPT1 inhibitor: blocks Candida albicans tRNA 2'-phosphotransferase. inhibition, % at 5 µM. recombinant caTPT1, FP RNA substrate dephosphorylation. 0.81% of 300,000 active. AID 1962;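 active = inhibition above the mean of all tested compounds plus 3 SD, set per screening campaign, cut at about 24% in these data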
Hits are given with their value; . = inactive; / = no result given. Hits are enriched below; roughly 1.5% of the tested compounds scored in any of these assays.

SMILES	IDE cell activ	CRFR2-BP ag	Cardiac RTF inh	IDE inh	cardiac RTF act	TPT1 inhibitor
Nc1nonc1-n1nnc(C(=O)N/N=C/c2ccccc2)c1CSc1ccc(Cl)cc1	.	109.7	.	.	.	.
CC(C)NS(=O)(=O)c1ccc(Oc2ncc(C(F)(F)F)cc2Cl)cc1	.	.	.	.	.	.
Cc1ccccc1C(=O)NNC(=S)NC(=O)c1cccs1	.	99	.	.	.	.
COC(=O)c1ccc2nc(NC(=O)COC(=O)CSc3nc(C)cc(C)n3)sc2c1	.	.	.	.	.	.
Cc1ccc(OCC(=O)Nc2cc(S(=O)(=O)N3CCCCC3)ccc2N2CCN(C)CC2)c(C)c1	.	.	.	.	.	.
COc1ccccc1NC(=O)CCN1C(=O)c2ccccc2C1=O	.	.	.	.	.	.
COc1ccc(C(C[N+](=O)[O-])C2(c3ccc(OC)c(OC)c3)C(=O)c3ccccc3C2=O)cc1 (stereo not given)	.	.	.	16	.	.
COc1ccc(CNC(=O)C(C#N)c2nc3ccccc3nc2N2CCCC2)cc1 (stereo not given)	.	.	.	.	51.3	.
C[C@@H]1CN([C@H](C)CO)C(=O)CCCn2nncc2CO[C@H]1CN(C)Cc1ccc(O)cc1	/	.	/	/	/	/
Cc1ccc(SCC(=O)Nc2cc([N+](=O)[O-])ccc2O)cc1	.	80	.	.	.	.
CCCCN1/C(=C/c2ccc3ccccc3[n+]2CC)Sc2ccccc21	/	128	/	/	/	/
Cc1c(/C=N/NC(=O)C(NC(=O)c2ccc3c(c2)OCO3)C(C)C)c2ccccc2n1C (stereo not given)	.	96.4	.	.	.	.
CCOC(=O)C1CCCN(c2ncnc3c2cnn3-c2ccc(Cl)cc2)C1 (stereo not given)	.	101	.	.	.	.
CC(C)(C)c1ccc(C(=O)CC(=O)c2cc(Cl)ccc2O)cc1	.	.	.	.	.	.
Cc1ccc(NC(=O)COC(=O)COc2cccc3c2OC(C)(C)C3)cc1S(=O)(=O)N1CCOCC1	.	.	.	.	.	.
CCOc1ccc(/C=N/OCC(=O)NC(c2ccccc2)c2ccccc2)cc1	.	54	.	.	.	.
CC(=O)c1ccc2c(c1)c(C#N)c1ccccc1[n+]2[O-]	.	101.4	.	/	.	/
O=C(NCC1CCCO1)c1ccc(Cl)c(S(=O)(=O)Nc2ccccc2)c1 (stereo not given)	.	.	.	.	.	.
C#CCOCCOCCOCCNc1nc(N2CCN(C(=O)CCCCCCCCCCNC(=O)[C@H](CCCCN)n3cc(C)nn3)CC2)nc(N2CCN(C(=O)CCCCCCCCCCNC(=O)[C@@H]([C@H](C)O)n3cc(C)nn3)CC2)n1	21	.	.	.	.	.
O=C(COc1ccccc1)Nc1nccs1	.	.	.	.	.	.
O=C(O)c1ccccc1-c1ccc(/C=C/c2cc(C(F)(F)F)[nH]c(=O)n2)o1	.	170	.	/	727	/
CN1C=CC2=C(C#N)C(N)C(C#N)(C#N)C(c3ccccc3)C2C1 (stereo not given)	.	.	.	.	40	.
COCCNC(=S)N(C)C1(c2ccccc2Cl)CCCCC1=O (stereo not given)	17.5	.	.	.	.	.
CCOC(=O)c1sc(-c2ccc(F)cc2)cc1NC(=O)Nc1ccccc1OC	.	89.2	.	.	.	.
CCOC1=C/C(=C/c2c(N)n3nc(-c4ccccc4)sc3nc2=O)C=CC1=O	/	73	/	/	/	/
SMILES	IDE cell activ	CRFR2-BP ag	Cardiac RTF inh	IDE inh	cardiac RTF act	TPT1 inhibitor
C[C@@H]1O[C@@H](O[C@H]2[C@H](O[C@H]3C[C@]4(C)C(C[C@@H](O)C5C([C@]6(C)CC[C@@H](C(C)(C)O)O6)CC[C@]54C)[C@@]4(C)CC[C@H](O)C(C)(C)C34)O[C@H](CO)[C@@H](O)[C@@H]2O)[C@H](O)[C@H](O)[C@H]1O (stereo not given in full)	.	.	.	.	.	/
CCCOc1ccc(Oc2ccc(S(=O)(=O)N3CCN(C)CC3)cn2)cc1	.	.	.	.	.	.
CCOc1cccc(C2C(C(=O)c3ccc(C)o3)=C(O)C(=O)N2c2nccs2)c1 (stereo not given)	.	159	.	.	.	.
Cc1nc2ccc(Cl)cc2nc(C)/c1=N\O	.	.	.	.	34	.
CCOc1ccc(C(C)NC(=S)NCc2ccc(Cl)cc2)cc1 (stereo not given)	.	95	.	.	.	.
CC(C)c1ccc(NC(=S)NN2CCOCC2)cc1	.	83	.	.	.	.
NC(=O)c1cc2ccc(O)cc2oc1=NCc1ccccc1	.	319.2	.	.	60.2	.
O=C1C=C(c2ccccc2)OC(c2ccccc2)O1 (stereo not given)	.	.	.	.	.	.
COc1ccc(-c2c(-c3cc(OC)cc(OC)c3)n(C)c3ccc(Br)cc23)cc1	.	.	.	.	.	/
O=C(C1CCCN(S(=O)(=O)c2ccccc2[N+](=O)[O-])C1)N1CCN(c2ccccc2)CC1 (stereo not given)	.	.	.	18	.	.
Cc1ccc(NC(=O)COC(=O)c2ccc3c(c2)OCCO3)cc1	.	.	.	.	.	/
CCCCNC(=O)[C@H]1N2C(=O)c3c(ccc(OC)c3OC)C2SC1(C)C (stereo not given in full)	.	.	.	.	.	.
CC[C@]1(C(=O)OC)[C@H]2C(=O)N(C)C(=O)[C@H]2[C@H]2CN(C)C(=NC)N21	.	.	.	/	.	/
COc1cccc(Sc2ccccc2/C=N/NC(N)=O)c1	.	.	.	.	.	.
O=C(COC(=O)/C=C/c1cccc(F)c1)NCc1ccc2c(c1)OCO2	/	.	/	/	/	/
Cc1ccc(C(=O)CC(=O)c2cc(Cl)ccc2O)cc1	.	67.7	.	.	.	.
Cc1cccc(NC(=O)CSc2nc3ccccc3c(=O)n2CC2CCCO2)c1 (stereo not given)	.	.	.	.	.	/
COc1ccc(NC(=O)c2cccc(-c3ccc(O)cc3)c2)cn1	.	.	.	.	.	.
Nc1cccc(N2C(=O)c3cccc4c(N)ccc(c34)C2=O)c1	.	162	.	.	291	.
COCCN(CCOC)Cc1c(O)ccc2c1O/C(=C\c1ccco1)C2=O	.	.	.	.	69	.
COc1ccc(CCNC(=O)COC(=O)C2CC2C)cc1OC (stereo not given)	22	.	.	.	.	/
CC(=O)c1cccc(NC(=S)NC(=O)Cc2ccc(Cl)cc2)c1	.	63.1	.	.	.	.
c1coc(CNC2CCCCC2)c1	.	.	.	.	.	.
O=C(NNC(=O)C12CC3CC(CC(O)(C3)C1)C2)c1csc(N2CCOCC2)n1	.	.	.	.	.	.
CCCNS(=O)(=O)c1ccc(Oc2ncc(C(F)(F)F)cc2Cl)cc1	.	80.6	.	.	.	.
COC(=O)CNC(=O)COC(=O)C(Cc1ccccc1)NC(=O)c1ccco1 (stereo not given)	.	55	.	.	.	.
